Assay results: PubChem BioAssay (EPA / NIEHS)
Calls of active or inactive are those of the source. Rule for the calls: active = hit-call score of the fitted dose curve at least 0.9, where 1 is the maximum; inactive = score below 0.9.

What was measured:
[1] = biological target: CCAAT/enhancer-binding protein beta (Homo sapiens) (UniProt P17676); assay: ATG_C_EBP_CIS: Attagene CIS-FACTORIAL HepG2 Assay for human CCAAT/Enhancer Binding Protein (C/EBP) beta (AID 2282927); settings: HepG2 Attagene cis-factorial transcription factor reporter; actives raise or lower the signal
How it was run: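 Endogenous transcription factor activity in human liver HepG2 cells is inferred from induction of a CEBPB-linked reporter mRNA. Exposure lasts 24 h; activity is fitted in both directions relative to DMSO.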

[2] = ATG_CMV_CIS: Attagene CIS-FACTORIAL HepG2 Assay for human CMV (Internal Marker) (AID 2282928); settings: HepG2 CMV promoter reporter, transcription factor profiling; actives raise or lower the signal;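 note: endpoint acts as a background internal control marker rather than a target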
How it was run: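 Endogenous transcription factor activity read in HepG2 via transfected cis-promoter reporter units. After 24 h dosing, reporter mRNA measured by RT-PCR/capillary electrophoresis; gain or loss of signal fit relative to DMSO.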

[3] = ATG_AP_2_CIS: Attagene CIS-FACTORIAL HepG2 Assay for human Activator Protein 2 (AP-2) (AID 2282932); settings: HepG2 AP-2 cis-reporter, Attagene transcription factor profiling; actives raise or lower the signal
How it was run: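 Step one: transient transfection of HepG2 with reporter transcription units. Step two: 24 h chemical exposure. Step three: RNA extraction, RT-PCR, labelled fragment analysis by capillary electrophoresis; DMSO serves as baseline.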

[4] = ATG_BRE_CIS: Attagene CIS-FACTORIAL HepG2 Assay for human Bone Morphogenetic Protein (BMP) Response Element (BRE) (AID 2282933); settings: HepG2 BMP response element reporter, Attagene transcription factor profiling; actives raise or lower the signal
How it was run: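 After a 24 h chemical treatment, transiently transfected HepG2 cells were lysed for RNA; reporter transcripts were quantified by fluorescent RT-PCR and capillary electrophoresis, normalised to DMSO.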

[5] = biological target: Transcription factor E2F1 (Homo sapiens) (UniProt Q01094); assay: ATG_E2F_CIS: Attagene CIS-FACTORIAL HepG2 Assay for human E2F Transcription Factor 1 (AID 2282935); settings: HepG2 Attagene cis-reporter, E2F reporter RNA transcripts; actives raise or lower the signal
How it was run: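 Total RNA from 24 h-treated, reporter-transfected HepG2 cells undergoes DNase I treatment, oligo(dT) reverse transcription, PCR and 6-FAM primer extension before capillary electrophoresis.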

[6] = ATG_E_Box_CIS: Attagene CIS-FACTORIAL HepG2 Assay for human Enhancer Box (E-box) (AID 2282936); settings: HepG2 E-box cis-reporter transcription, actives raise or lower the signal
How it was run: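 DMSO served as negative control and baseline for bidirectional fitting. Human hepatoma HepG2 cells, transiently transfected with cis-reporter constructs, were dosed 24 h; reporter mRNA read by RT-PCR and capillary electrophoresis.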

[7] = ATG_M_61_CIS: Attagene CIS-FACTORIAL HepG2 Assay for M61 Transcription Factor (Internal Marker) (AID 2282937); settings: HepG2 Attagene CIS-FACTORIAL M61 internal marker reporter; actives raise or lower the signal
How it was run: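 Multiplexed reporter mRNA assay, HepG2 human hepatoma cells, 24 h treatment. Signal: FAM-labelled, HpaI-digested RT-PCR fragments by CE. Fit: bidirectional, baseline DMSO.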

[8] = ATG_EGR_CIS: Attagene CIS-FACTORIAL HepG2 Assay for human Early Growth Response 1 (EGR1) (AID 2282938); settings: HepG2 Attagene CIS-FACTORIAL EGR reporter mRNA; actives raise or lower the signal
How it was run: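 Multiplexed cis-reporter system in human hepatoma HepG2 cells, transiently transfected. Cells are dosed for 24 h; reporter transcripts are amplified, fluorescently tagged and sized by capillary electrophoresis, with DMSO as negative control.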

[9] = ATG_M_19_CIS: Attagene CIS-FACTORIAL HepG2 Assay for M19 Transcription Factor (Internal Marker) (AID 2282939); settings: HepG2 Attagene CIS-FACTORIAL M19 internal marker reporter; actives raise or lower the signal
How it was run: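 In this multiplexed cell assay, transiently transfected HepG2 reporter units report endogenous transcription-factor activity; after 24 hours of treatment, labelled reporter cDNA fragments are quantified by capillary electrophoresis and fitted bidirectionally against DMSO.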

[10] = ATG_FoxO_CIS: Attagene CIS-FACTORIAL HepG2 Assay for human Forkhead box O (FoxO) (AID 2282943); settings: HepG2 Attagene cis-reporter, FoxO element, mRNA; actives raise or lower the signal
How it was run: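 HepG2, transient MRTU transfection (cis element, endogenous TFs). Dose 24 h. TriZol RNA → oligo(dT) RT → PCR → 6-FAM primer extension → HpaI cut → CE. Gain/loss vs DMSO.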

[11] = ATG_GATA_CIS: Attagene CIS-FACTORIAL HepG2 Assay for human GATA Binding Protein (AID 2282944); settings: HepG2 GATA cis-element reporter, Attagene multiplex mRNA; actives raise or lower the signal
How it was run: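 Measures endogenous transcription factor-driven reporter mRNA in HepG2 cells transiently carrying cis-regulated constructs. 24 h dosing; RNA via oligo(dT) reverse transcription, PCR, HpaI digestion, capillary electrophoresis; fitted relative to DMSO.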

[12] = ATG_GLI_CIS: Attagene CIS-FACTORIAL HepG2 Assay for human Zinc Finger Protein GLI1 (AID 2282945); settings: HepG2, Attagene cis-factorial reporter mRNA, GLI element; actives raise or lower the signal
How it was run: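 Bidirectional curve fits relative to DMSO, using reporter mRNA levels from RT-PCR plus capillary electrophoresis. Cells were HepG2 transiently carrying cis-regulated reporter constructs, harvested 24 h after dosing.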

[13] = ATG_ISRE_CIS: Attagene CIS-FACTORIAL HepG2 Assay for human Interferon Regulatory Factor 1 (IRF1) binding to an Interferon-Stimulated Response Element (ISRE) (AID 2282948); settings: HepG2 ISRE cis-reporter (Attagene), mRNA transcription readout; actives raise or lower the signal
How it was run: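 Transfected HepG2 (multiple reporter transcription units, cis elements) dosed 24 h. RNA → oligo(dT) RT → PCR → 6-FAM primer extension → HpaI → CE. DMSO = negative control/baseline.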

[14] = ATG_M_32_CIS: Attagene CIS-FACTORIAL HepG2 Assay for M32 Transcription Factor (Internal Marker) (AID 2282949); settings: HepG2 Attagene cis-factorial M32 reporter, mRNA; actives raise or lower the signal;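 note: background control marker of the multiplexed CIS panel rather than a real target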
How it was run: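 Internal background marker read-out: RT-PCR/capillary electrophoresis fluorescence of reporter transcripts from transiently transfected HepG2 cells after 24 h chemical exposure. Activity fitted bidirectionally relative to DMSO negative control.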

[15] = ATG_M_06_CIS: Attagene CIS-FACTORIAL HepG2 Assay for M06 Transcription Factor (Internal Marker) (AID 2282950); settings: HepG2 Attagene CIS-FACTORIAL M06 internal marker reporter; actives raise or lower the signal
How it was run: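 One of many multiplexed endpoints: HepG2 reporter mRNA after 24 h dosing, detected by RT-PCR and capillary electrophoresis fluorescence; gain or loss of signal analysed against DMSO.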

[16] = ATG_MRE_CIS: Attagene CIS-FACTORIAL HepG2 Assay for human Metal Responsive Element (MRE) (AID 2282954); settings: HepG2 MRE cis-reporter transcription, Attagene multiplex; actives raise or lower the signal
How it was run: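 After a 24 h chemical exposure, transiently transfected HepG2 cells yield RNA whose reporter sequences are amplified, FAM-labelled and sized by capillary electrophoresis. Curves are fitted bidirectionally relative to DMSO.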

[17] = ATG_PXRE_CIS: Attagene CIS-FACTORIAL HepG2 Assay for human Pregnane X Receptor Element (PXRE) (AID 2282957); settings: HepG2 Attagene CIS-FACTORIAL PXRE reporter, mRNA; actives raise or lower the signal
How it was run: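 Cells: HepG2, transiently transfected reporter units under cis promoter control. Exposure: 24 h. Detection: reporter mRNA via RT-PCR/CE fluorescence; bidirectional fitting, DMSO-referenced.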

[18] = ATG_Sox_CIS: Attagene CIS-FACTORIAL HepG2 Assay for human SRY-box transcription factor (SOX) (AID 2282960); settings: HepG2 Attagene cis-factorial SOX reporter, mRNA; actives raise or lower the signal
How it was run: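 Fluorescence-labelled cDNA fragments from reporter transcripts, sized by CE, give the signal. Cells: HepG2, transiently transfected with cis-regulated reporter units. Exposure 24 h; DMSO negative control; bidirectional curve fitting.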

[19] = biological target: Transcription factor Sp1 (Homo sapiens) (UniProt P08047); assay: ATG_Sp1_CIS: Attagene CIS-FACTORIAL HepG2 Assay for human Specificity Protein 1 (Sp1) (AID 2282961); settings: HepG2 Sp1 cis-reporter transcription, actives raise or lower the signal
How it was run: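 Chemicals are dosed onto HepG2 cells transfected with multiple cis-promoter reporter constructs, and after 24 h reporter RNA is reverse-transcribed, PCR-amplified and resolved by capillary electrophoresis for fluorescence quantitation; activity is scored up or down against DMSO.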

[20] = ATG_SREBP_CIS: Attagene CIS-FACTORIAL HepG2 Assay for human Sterol Regulatory Element Binding (SREBP) (AID 2282962); settings: HepG2 Attagene cis-factorial SREBP reporter, mRNA; actives raise or lower the signal
How it was run: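 Transfected HepG2 (cis-regulated reporter library, endogenous TFs) → compound 24 h → total RNA → oligo(dT) RT → reporter-specific PCR → FAM primer extension, HpaI cut → CE fluorescence. Fit bidirectional vs DMSO.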

Measured: AC50

Sequence of Transcription factor Sp1 (Homo sapiens) (P08047 whole entry, looked up): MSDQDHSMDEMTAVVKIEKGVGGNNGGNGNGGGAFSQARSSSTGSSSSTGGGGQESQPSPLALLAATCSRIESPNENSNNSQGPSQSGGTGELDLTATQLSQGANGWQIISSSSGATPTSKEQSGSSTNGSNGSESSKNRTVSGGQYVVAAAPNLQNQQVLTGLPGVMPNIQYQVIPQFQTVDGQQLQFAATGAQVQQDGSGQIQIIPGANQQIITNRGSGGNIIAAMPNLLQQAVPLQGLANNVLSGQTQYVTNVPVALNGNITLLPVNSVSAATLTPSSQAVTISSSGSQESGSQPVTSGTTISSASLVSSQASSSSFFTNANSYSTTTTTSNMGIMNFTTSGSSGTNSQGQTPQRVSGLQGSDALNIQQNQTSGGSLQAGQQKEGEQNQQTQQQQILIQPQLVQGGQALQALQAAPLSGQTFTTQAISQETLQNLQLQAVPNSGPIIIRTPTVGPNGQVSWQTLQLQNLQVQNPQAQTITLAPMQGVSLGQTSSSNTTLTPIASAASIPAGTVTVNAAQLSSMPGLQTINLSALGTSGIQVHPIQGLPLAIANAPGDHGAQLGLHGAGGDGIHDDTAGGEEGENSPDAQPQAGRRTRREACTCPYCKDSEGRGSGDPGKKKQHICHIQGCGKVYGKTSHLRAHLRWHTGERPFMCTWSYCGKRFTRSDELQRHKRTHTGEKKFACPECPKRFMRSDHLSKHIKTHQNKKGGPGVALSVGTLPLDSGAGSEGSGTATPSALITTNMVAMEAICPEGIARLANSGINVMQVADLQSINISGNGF
Sequence of Transcription factor E2F1 (Homo sapiens) (Q01094 whole entry, looked up): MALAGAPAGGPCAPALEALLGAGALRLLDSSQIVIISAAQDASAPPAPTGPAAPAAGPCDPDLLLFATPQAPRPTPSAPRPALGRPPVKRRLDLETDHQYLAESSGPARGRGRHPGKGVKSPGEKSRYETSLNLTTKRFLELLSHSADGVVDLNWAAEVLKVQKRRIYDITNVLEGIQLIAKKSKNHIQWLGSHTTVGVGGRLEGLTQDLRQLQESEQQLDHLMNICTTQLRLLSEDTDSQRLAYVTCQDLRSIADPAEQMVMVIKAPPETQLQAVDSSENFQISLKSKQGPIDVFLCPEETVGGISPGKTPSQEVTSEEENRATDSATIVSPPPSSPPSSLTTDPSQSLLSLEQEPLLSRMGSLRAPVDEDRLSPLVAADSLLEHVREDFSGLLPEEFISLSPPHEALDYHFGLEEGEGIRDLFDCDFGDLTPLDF
Sequence of CCAAT/enhancer-binding protein beta (Homo sapiens) (P17676 whole entry, looked up): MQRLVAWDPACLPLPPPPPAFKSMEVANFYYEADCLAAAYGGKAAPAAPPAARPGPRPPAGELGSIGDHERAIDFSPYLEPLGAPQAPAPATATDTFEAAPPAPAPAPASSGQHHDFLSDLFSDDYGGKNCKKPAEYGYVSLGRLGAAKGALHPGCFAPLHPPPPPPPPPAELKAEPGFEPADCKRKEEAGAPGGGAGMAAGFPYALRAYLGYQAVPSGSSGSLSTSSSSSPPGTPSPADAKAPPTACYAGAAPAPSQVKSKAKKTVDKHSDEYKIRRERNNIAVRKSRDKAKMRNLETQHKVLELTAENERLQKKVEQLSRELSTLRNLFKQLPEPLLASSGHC

CCO[Si](CCCN)(OCC)OCC
active: [17] 100 µM
inactive: all other assays above

CC1=NN(c2cc(Cl)c(S(=O)(=O)O)cc2Cl)C(=O)C1N=Nc1ccc(S(=O)(=O)O)cc1 (stereo not given)
active: [17] 100 µM
inactive: all other assays above

COc1ccc2ccccc2c1
inactive: all assays above

Cc1cccnc1
active: [1] 100 µM | [4] 167 µM | [13] 164 µM
inactive: all other assays above

COC(=O)[C@]1(C)CCC[C@@]2(C)[C@H]1CC=C1C=C(C(C)C)CC[C@@H]12
active: [2] 100 µM | [4] 100 µM | [11] 173 µM | [16] 66.1 µM | [17] 3.48 µM
inactive: all other assays above

O=C(O)c1cc(Cl)cc(Cl)c1O
active: [17] 68.7 µM
inactive: all other assays above

N#CCN(CC#N)CCN(CC#N)CC#N
inactive: all assays above

CC(=O)c1nccs1
inactive: all assays above

CCC(C)C1N=C(C)C(C)S1 (stereo not given)
active: [17] 3.25 µM
inactive: all other assays above

CCCCCC[C@@H](O)C/C=C\CCCCCCCC(=O)O
active: [1] 77 µM | [4] 139 µM | [5] 177 µM | [6] 170 µM | [10] 156 µM | [11] 165 µM | [16] 139 µM
inactive: all other assays above

NC(=O)c1ccc(N)cc1
inactive: all assays above

O=C(C1CCCCC1)N1CC(=O)N2CCc3ccccc3C2C1 (stereo not given)
active: [17] 7.1 µM
inactive: all other assays above

CC(=O)Nc1c(I)c(NC(C)=O)c(I)c(C(=O)O)c1I
inactive: all assays above

CN(C)CCC(c1ccc(Cl)cc1)c1ccccn1 (stereo not given)
active: [13] 125 µM
inactive: all other assays above

CCOC(=O)CC(=O)OCC
inactive: all assays above
